# High-throughput results: PubChem BioAssay, National Center for Advancing Translational Sciences (NCATS)
# The entries come from a sample that favours hits as a whole.
# Shiga toxin inh: Shiga toxin inhibition; hit rate 9.2% among 290,000; inhibition, % at 38.7 µM; Vero cells, Shiga toxin protein synthesis inhibition reporter; AID 2315; in the data active means inhibition mostly above about 28%, no sharp cut-off; inactive means mostly below about 43%; further: 0% is about no effect
# LmPK inhibitor: blocks Leishmania mexicana pyruvate kinase activity. Q27686. purified LmPK, Kinase-Glo ATP luminescence, 1 h. Potency, µM (series often up to 57.5 µM), inactives show at the top dose activity change, negative = inhibition, hits mostly inhibitors. hit rate 0.37% among 290,000; further: potency means the concentration at half of the fitted maximal effect; on the % scale 0 is the no-effect control and ±100 the full control effect
# Target sequence (Q27686 whole entry, looked up): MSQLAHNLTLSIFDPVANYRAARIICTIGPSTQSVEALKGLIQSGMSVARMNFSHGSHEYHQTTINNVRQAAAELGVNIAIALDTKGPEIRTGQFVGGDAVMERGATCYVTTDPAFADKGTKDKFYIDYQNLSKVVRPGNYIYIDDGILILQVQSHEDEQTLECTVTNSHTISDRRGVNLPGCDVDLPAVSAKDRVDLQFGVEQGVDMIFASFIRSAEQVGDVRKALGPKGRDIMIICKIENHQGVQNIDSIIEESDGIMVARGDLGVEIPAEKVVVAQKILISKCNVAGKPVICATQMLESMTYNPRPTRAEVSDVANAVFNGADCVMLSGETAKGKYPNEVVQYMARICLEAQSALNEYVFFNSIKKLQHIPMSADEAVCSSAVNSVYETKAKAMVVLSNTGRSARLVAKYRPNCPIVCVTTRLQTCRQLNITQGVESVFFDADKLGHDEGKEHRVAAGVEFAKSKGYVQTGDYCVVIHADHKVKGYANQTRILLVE
#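 qHTS format; LmPK 0.1 nM; substrates PEP 0.5 mM and ADP 0.1 mM. One-hour room-temperature incubation, then coupled luciferase luminescence; 0.5 nM enzyme wells mark activation.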
# RE007 growth inh: less growth of the S. pombe RE007 Vpr strain | S. pombe RE007 Vpr strain, BacTiter-Glo ATP luminescence, 24 h | Potency, µM (top dose mostly 92.2 µM), for inactives: at the top dose activity change, negative = less growth, usual class: inhibitors | hit rate 0.21% among 360,000 | AID 651644; active means well fitted falling curve with a large enough effect; inconclusive means small, poorly fitted or top-dose-only effect; inactive means no such curve, though single readings can be large or run the other way; further: potency means the concentration at half of the fitted maximal effect; on the % scale 0 is the no-effect control and ±100 the full control effect; nearly all actives have a fitted effect of over 50% in size
#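 Fission yeast strain RE007, carrying one chromosomally integrated HIV-1 vpr copy, was seeded at OD 0.01 in PMG+AL medium with 23 nL pinned compound. After 24 h at 30 °C and 99% humidity, viability was read by BacTiter-Glo luminescence.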
# Cycloheximide cs: affects cycloheximide protein synthesis inhibition readout, counter-screen | cell reporter, cycloheximide protein synthesis inhibition counterscreen | max response, % | hit rate 12% among 300,000 | AID 2314; in the data active means max response mostly above about 13%, no sharp cut-off; inactive means mostly below about 14%; further: read at 38.3 µM for the half of the compounds with a filed dose; 0% is about no effect
# Tb PYK inh: blocks Trypanosoma brucei pyruvate kinase | Potency, µM (top dose mostly 76.8 µM), for the others: at the top dose activity, negative = inhibition, actives largely listed as inhibitors | Q57TT1 | hit rate 0.12% among 410,000 | TbPYK enzyme, Kinase-Glo Plus ATP luminescence, 45 min; further: potency means the concentration at half of the fitted maximal effect; on the % scale 0 is the no-effect control and ±100 the full control effect; nearly all actives have a fitted effect of over 50% in size
#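 T. brucei PYK with substrate was exposed to pin-transferred compounds across a concentration series, then started with 130 uM ADP (final). After 45 min at room temperature, Kinase-Glo Plus luminescence was read, normalized and curve-fitted.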
# Giardia FBPA inh: inhibitors of Giardia lamblia fructose-1,6-bisphosphate aldolase. A8B2U2. purified Giardia FBPA. Potency, µM (series often up to 59.6 µM), without a hit: at the top dose activity, negative = inhibition, actives largely listed as inhibitors. hit rate 0.71% among 290,000. AID 2451; further: potency means the concentration at half of the fitted maximal effect; on the % scale 0 is the no-effect control and ±100 the full control effect; nearly all actives have a fitted effect of over 55% in size
#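 Giardia FBPA (40 nM reagent) was preincubated 10 min at RT with compound (up to 57.5 uM final), then substrate plus GAPDH/TPI/NAD/arsenate coupling system with diaphorase/resazurin was added; resorufin fluorescence (525/598 nm) was read after 20 min.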
# Active calls of the source: *; ? = inconclusive; / = not tested or not shown; [ ] = another dose, or the depositor's remark. Unless noted, the call rests on the fitted dose curve; in most records, active means well fitted curve in the direction sought with a large enough effect; inconclusive means small, poorly fitted or top-dose-only effect, or another doubt; inactive means no such curve, though single readings can be large; an effect the other way counts as inactive or inconclusive.
SMILES,Shiga toxin inh,LmPK inhibitor,RE007 growth inh,Cycloheximide cs,Tb PYK inh,Giardia FBPA inh
COc1ccc(OCc2cc(C(=O)O)c(C)o2)cc1,26,1%,/,33*,/,6%
COc1ccc(CNC(=O)c2ccc(CNc3c(NC4CCCCC4)c(=O)c3=O)cc2)cc1,36,0%,-1%,46*,1%,3%
O=C1Nc2ccccc2N=C(c2ccccc2)C1Br (centres undefined),46*,1%,2%,14,-13%,?
COc1ccc(CNC(C)C(=O)Nc2ccc3ccccc3c2)cc1OC (centres undefined),-23,6%,-11%,1,4%,2%
Cc1ccccc1OCc1nnc2c3cnn(C)c3ncn12,74,-5%,-6%,39*,7%,2%
O=C(Nc1ccc2oc(-c3ccncc3)nc2c1)c1ccco1,48,0%,-4%,27*,-11%,-5%
Cc1cccc(OC(C)C(=O)Nc2ncn[nH]2)c1 (centres undefined),/,/,/,/,0%,/
COCCNC(=O)c1c[nH]c2ccc(S(=O)(=O)N(C)c3ccc(C)c(C)c3)cc2c1=O,43,0%,-12%,22*,-5%,9%
COCC1CCN(C(=O)CCc2nnc(CCCCc3ccccc3)o2)CC1,7,1%,-13%,-2,-19%,3%
CC1(C)CC(=O)c2cnc(NCc3ccco3)nc2C1,-1,0%,-3%,14*,1%,3%
O=C(NC1CC1)c1cc2cc3ccccc3nc2s1,99*,-9%,-9%,41*,2%,2%
O=C(/C=C/Nc1cccc(C(F)(F)F)c1)c1ccc(Oc2ncccn2)cc1,87*,-8%,-29%,47*,-12%,-5%
O=C(CCSc1ccccc1)N1CCN(C(=O)c2ccco2)CC1,99*,9%,-11%,35*,2%,3%
CC1CC(C)(C)Nc2ccc(OC(=O)c3ccco3)cc21 (centres undefined),121*,8%,-18%,49*,-8%,/
NC(=O)c1cccnc1Nc1cccc([N+](=O)[O-])c1,84*,-2%,-3%,48*,-4%,-5%
CCCOc1ccc(/C=N/Nc2cccc([N+](=O)[O-])c2)c(O)c1,81*,-4%,36%,82*,8%,2%
COc1ccc(NC(=O)c2ccccn2)cc1OC,90*,-23%,-7%,61*,-3%,?
O=C1c2ccccc2C(=O)N1CCC(=O)N1CCCc2ccccc21,65,2%,-18%,34*,-4%,6%
COc1ccc(Cl)cc1NC(=O)CSc1nccn1Cc1ccco1,/,/,/,/,-6%,/
C/C(=N\NC(=O)c1ccc2c(c1)OCO2)c1ccco1,15,-4%,16%,16,?,-2%
CCCCNC(=O)C1C2C=CC(C2)C1C(=O)O (centres undefined),-9,3%,-3%,-5,0%,1%
OC(c1ccc(F)cc1)c1nc(-c2cccs2)cs1 (centres undefined),/,/,-7%[18.4 µM],/,-2%,/
CC(=O)Nc1ccc(N/C=C/C(=O)c2ccccc2)cc1,53*,-8%,?,37*,2%,17%
CC(C)n1c(NCCO)nc2ccccc21,-11,2%,2%,-5,2%,-6%
O=Cc1cn(-c2ccccc2)nc1-c1ccncc1,-3,-2%,13%,5,-3%,0%
SMILES,Shiga toxin inh,LmPK inhibitor,RE007 growth inh,Cycloheximide cs,Tb PYK inh,Giardia FBPA inh
CN(C)/C=C/C(=O)c1cnc(-c2ccccc2)s1,104*,10%,18%,52*,11%,1%
Brc1ccc(OCCCOc2cccc3cccnc23)cc1,/,6%,-24%,12,-1%,1%
COc1ccccc1C(=O)Nc1nnc(SCc2cc(=O)c3cc(Cl)ccc3[nH]2)s1,/,/,/,/,-8%,/
O=C(Nc1ccc(OC(F)(F)F)cc1)C(Cc1ccccc1)NS(=O)(=O)c1cccc2nsnc12 (centres undefined),/,/,/,/,3%,/
Cc1nc2c(Cl)c(C)nn2c2c1CCC2,-11,-5%,1%,11,1%,0%
Cc1csc(NC(=O)CSc2nnc(-c3cc(C)on3)o2)n1,40,-2%,-1%,15*,-1%,-2%
O=C(c1ccccc1)c1c[nH]c2ccccc12,64*,-1%,?,35*,-6%,-1%
CO[C@]1(C)C[C@H]2O[C@]1(C)n1c3ccccc3c3c4c(c5c6ccccc6n2c5c31)C(=O)N(C)C4,-6,/,/,-7,/,4%
CCOC(=O)C(CCC(C)=O)C(=O)c1ccccc1 (centres undefined),-5,1%,3%,-1,0%,3%
CN(C)c1cccc(C(=O)NC2CCCc3ccccc32)c1 (centres undefined),26,0%,-26%,11,3%,-7%
COc1ccc2cc(CCNC(=O)c3ccco3)c(=O)[nH]c2c1,95*,-6%,0%,58*,-11%,9%
CCN(CC)S(=O)(=O)c1ccccc1/C=N\O,46,3%,2%,29*,-4%,-20%
CCCNC(=O)C/C(C)=N/NC(=O)C(=O)Nc1ccccn1,29,0%,-14%,26*,3%,-1%
COc1ccccc1OCC(=O)NCc1ccco1,24,0%,27%,8,3%,8%
CCCOc1ccc(/C=N/NC(=S)Nc2ccccc2[N+](=O)[O-])c(O)c1,75*,4%,5%,93*,1%,23%
CC1CCN(C(=O)c2ccc3c(c2)OCCO3)CC1,55*,0%,52%,46*,-3%,1%
O=C(NCC1CCCO1)c1cc2ccccc2o1 (centres undefined),24,-5%,8%,24*,4%,/
N#Cc1ccccc1Cn1c(=O)n(CCCC(=O)NCc2ccccc2Cl)c(=O)c2ccccc21,/,/,/,/,-8%,/
Cc1ccccc1C(=O)NCCSc1ccccc1,93,-12%,0%,32*,0%,4%
O=C(CNC1CCCC1)Nc1ccc(N2CCCCCC2)cc1,83*,-1%,-6%,56*,4%,?
CCOc1ccc(-c2cn3ccccc3n2)cc1,37,13µM*,?,6,?,-16%
COc1ccccc1Oc1ccc(NC(=O)c2ccccc2C)cc1,62,3%,-1%,15,3%,-6%
Cc1cccc(N2CCN(Cc3nnc(-c4ccccc4C)o3)CC2C)c1 (centres undefined),/,/,/,/,-7%,/
CCCS(=O)(=O)NCCc1cc2cc(C)c(C)cc2[nH]c1=O,32,-3%,18%,9,0%,-2%
